Results as given in PubChem BioAssay AID624037 (The Scripps Research Institute Molecular Screening Center, 2012).
In all, about 360,000 compounds went through this assay and about 700 (0.19%) were called active. What follows is part of a selection rich in actives, with near analogues and random picks from the rest. Values without a mark were called inactive.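 Rule for the calls: active = activation above the run's mean over test compounds plus 3 SD (cut at about 23% in these data); inactive = the rest.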

target: Muscarinic acetylcholine receptor M5 (Homo sapiens) (UniProt P08912); assay: human M5 muscarinic receptor agonists, primary screen, CHO-K1 cells, Fluo-8 calcium fluorescence (AID 624037); details: CHO-K1 hM5 cells, at 3 µM, hits give high values, 0% DMSO wells, 100% maximal acetylcholine response;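 note: signal is peak over basal fluorescence ratio across the kinetic read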
Sequence (P08912 whole entry, looked up): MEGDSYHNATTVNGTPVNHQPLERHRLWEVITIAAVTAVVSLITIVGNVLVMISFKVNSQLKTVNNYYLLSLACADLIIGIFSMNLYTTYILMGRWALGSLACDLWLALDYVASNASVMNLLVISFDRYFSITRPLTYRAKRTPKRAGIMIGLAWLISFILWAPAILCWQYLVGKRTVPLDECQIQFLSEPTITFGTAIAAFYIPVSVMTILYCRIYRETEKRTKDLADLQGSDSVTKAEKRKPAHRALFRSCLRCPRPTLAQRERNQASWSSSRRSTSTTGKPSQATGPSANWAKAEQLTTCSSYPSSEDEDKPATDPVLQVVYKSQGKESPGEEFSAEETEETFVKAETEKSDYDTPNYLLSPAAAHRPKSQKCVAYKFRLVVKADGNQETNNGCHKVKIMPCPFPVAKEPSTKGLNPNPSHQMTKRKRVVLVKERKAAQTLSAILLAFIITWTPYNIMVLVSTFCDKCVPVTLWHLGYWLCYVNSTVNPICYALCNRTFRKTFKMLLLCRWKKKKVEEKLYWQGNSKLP

Compound	activation
CC(=O)NC1=NN(C(C)=O)C(C)(c2ccc(C)cc2)S1 (stereo not drawn)	1.09%
O=C(NCCSc1ncc(-c2ccccc2)[nH]1)c1ccco1	-1.14%
Cc1ccccc1N(C(=O)Cc1cccs1)C(C(=O)NC1CCCCC1)c1cn(C)nc1C (stereo not drawn)	-1.99%
Cc1ccc(C(=O)N(CC(=O)NC2CCCC2)c2ccc(F)cc2)s1	-2.46%
CC1(C)OC(=O)C2=C(CC(c3ccccc3)OC2CCc2ccccc2)O1 (stereo not drawn)	-0.45%
Cc1cc(C)c2c(c1)cc(C)c1nnc(SCC(=O)Nc3cc(C)on3)n12	3.15%
Cn1c(=O)[nH]c(=O)c2c1[nH]c(=S)n2Cc1ccccc1	-2.82%
Cc1ccc(Cn2c(C)c(C(=O)NCc3ccccc3C(F)(F)F)sc2=O)cc1	-2.26%
COc1ccc(COC(=O)c2ccc(Cl)c(S(=O)(=O)N3CCOCC3)c2)cc1F	-0.05%
COC(=O)CSc1snnc1-c1ccc(Cl)c(Cl)c1	-7.41%
O=C(Cn1cnc2c(OCc3ccccc3)ncnc21)NCc1nc2ccccc2[nH]1	-0.16%
COc1ccc(NC(=O)CCS(=O)(=O)c2cc3c(cc2Cl)NC(=O)CO3)cc1OC	-3.81%
CN(c1ccccn1)c1ncnc2[nH]ncc12	-0.14%
Cc1nc(C(=O)NCc2ccccc2)sc1C1(C)CC(c2cccnc2)=NO1 (stereo not drawn)	25.4% (active)
Cc1csc(=O)n1CC(=O)OCC(=O)N(CC(C)C)c1c(N)n(Cc2ccccc2)c(=O)[nH]c1=O	3.34%
CCn1c(C(C)C)n[nH]c1=S	1.36%
O=C1c2ccccc2C(=O)N1CCOc1ccc(F)cc1	11.9%
CCOC(=O)c1sc(NC(=O)CSc2nc(C)cc(C(F)(F)F)n2)c(C#N)c1C	-3.97%
COc1cc(/C=C2/SC(=S)N(Cc3ccccc3)C2=O)cc(OC)c1O	24.1% (active)
CCN(CC)CCCNC(=O)c1ccc2c(=O)n(Cc3ccc4c(c3)OCO4)c(=S)[nH]c2c1	-16.7%
Cc1ccc(O)c(/C=N/NC(=O)COc2ccc3c(C)cc(=O)oc3c2)c1	-0.84%

Compound	activation
CCC(=C/c1sc2ccc3ccccc3c2[n+]1C)/C=C1\Sc2ccc3ccccc3c2N1C	1.63%
COc1cc(N2C(=O)CC3(CCCC3)CC2=O)cc(OC)c1OC	1.4%
O=[N+]([O-])c1cc(C(F)(F)F)ccc1NCCc1ccncc1	-2.99%
CCOC(=O)CNc1nc2ccccc2n2c(C)nnc12	1.28%
COc1ccccc1C(=O)NC(CCSC)C(=O)NNC(=O)c1csc(N2CCOCC2)n1 (stereo not drawn)	-2.2%
CCn1c(-c2ccoc2C)n[nH]c1=S	-2.69%
Nc1c(C(=O)c2cccs2)sc2nsc(SCCN3CCCCC3)c12	121% (active)
Nc1nc2c(ncn2[C@@H]2O[C@H](CNCc3ccc(OCCCN4CCOCC4)cc3)[C@@H](O)[C@H]2O)c(=O)[nH]1	0.62%
Cc1cc(C(=O)NNC(=S)Nc2ccccc2C)cs1	-0.42%
O=C1/C(=C/c2ccc3c(c2)OCO3)Oc2cc(OCC(=O)N3CC(O)C[C@H]3C(=O)O)ccc21 (stereo partly drawn)	0.73%
COc1ccc(Cl)cc1NC(=O)CCS(=O)(=O)c1cc2c(cc1C)NC(=O)CO2	38% (active)
COCCN(C(=O)CCC(=O)Nc1ccccn1)C(C(=O)NCCC(C)C)c1ccc(OC)cc1 (stereo not drawn)	-1.86%
COC(=O)c1ccc(OC(=O)c2nn(C)cc2Cl)c(OC)c1	-3.16%
CCCCC(=O)NNC(=S)NC(=O)C(c1ccccc1)c1ccccc1	76.2% (active)
COc1cc(Cl)c(S(=O)(=O)n2cnc(C)c2)cc1Cl	0.51%
Cn1nc(N)c2ncc(C(Cl)(Cl)Cl)nc21	-0.27%
CCOc1ccc(C(=O)NC(=S)Nc2ccc(N3CCOCC3)c(Cl)c2)cc1[N+](=O)[O-]	-0.99%
Cc1cccc(C)c1-n1nnnc1C1(C)CCC(=O)N1CCOc1ccccc1 (stereo not drawn)	4.47%
N#CC1(Nc2ccc(-c3ccc(Cl)cc3)cc2)CCCC1	-3.18%
CCCC(C)C(=O)Nc1ccc(NC(C)=O)cc1 (stereo not drawn)	0.87%
O=C(COc1nc2ccccc2nc1N1CCOCC1)NCC(F)(F)F	-2.71%

Compound	activation
O=C(O)CC/C(=N\NC(=O)c1ccc(F)cc1)c1ccc(Br)cc1	-1.22%
Cc1cc2c(cc1S(=O)(=O)CCC(=O)NCc1ccccc1)OCC(=O)N2	0.35%
COc1cc(NC(=S)NCCSc2ccc(C)cc2)cc(OC)c1	0.65%
NS(=O)(=O)c1cccc(NC(=O)CC23CC4CC(CC(Br)(C4)C2)C3)c1	-1.18%
O=C(C1CCN(S(=O)(=O)c2cccs2)CC1)N1CCCCCC1	-3.68%
CC12CN3CC(C)(CN(C1)C3c1ccc(Cl)cc1Cl)C2=O (stereo not drawn)	0.42%
O=C(Cn1nc(Cc2cccnc2)c2ccccc2c1=O)NCC1COc2ccccc2O1 (stereo not drawn)	1.51%
Cc1nc(C)c2c(c1C(F)(F)F)-c1ccccc1C2(F)F	-0.42%
CCC1(C(=O)c2ccccc2)C(c2cccc([N+](=O)[O-])c2)C1(C(=O)OC)C(=O)OC (stereo not drawn)	-4.52%
Clc1ccc(C2=CSC3=Nc4cccc5cccc(c45)N23)cc1	-0.82%
CN(C)c1cc(N)c2ccccc2n1 (tested in a mixture with another compound)	-6.58%
Cc1cccc2c1N(CCOc1ccccc1)C(=O)C2=O	30.5% (active)
Cc1nnc(SCC(=O)Nc2ncc3c(n2)CC(C)(C)CC3=O)s1	-1.69%
CC(C)C[C@H](NC(=O)NCCc1ccc(Cl)cc1)C(=O)O	-0.97%
COc1ccc(N2C(=O)C3C(C2=O)C(C(=O)c2ccccc2)N2CCCC32)cc1 (stereo not drawn)	1.81%
C=CCNc1nnc(SCC(=O)N2CCCCC2)c2ccccc12	-0.35%
Cc1ccc2c(c1)C(O)(CC(=O)c1cccc(-n3cccc3)c1)C(=O)N2 (stereo not drawn)	3.01%
O=C(NCCN=C1NS(=O)(=O)c2ccccc21)c1ccc(S(=O)(=O)N2CCOCC2)cc1	-1.87%
CC(C)(C)N(Cc1ccccc1)C(=O)c1ccncc1	-0.8%
Cc1ccsc1C1C(C#N)=C(N)OC2=C1C(=O)CC(C)(C)C2 (stereo not drawn)	-3.66%
COCCNc1ccc(-c2n[nH]c(=O)c3ccccc23)cc1[N+](=O)[O-]	-2.62%

Compound	activation
Cc1nn(C)cc1N1C(=O)c2cccc3c(N)ccc(c23)C1=O	91.9% (active)
CC#CC[N+](C)(C)CCCCCC	-16.5%
COc1cc(=O)[nH]c(=O)n1C(=O)Cc1ccccc1	-1.68%
Cc1ccsc1C(=O)NNC(=O)COc1ccc(Br)cc1	2.78%
Nc1ccn(C2CC(O)C(CO)O2)c(=O)n1 (stereo not drawn)	10.7%
COc1cccc(CNc2nc3cc(-c4csc5ccccc45)sc3c(=O)n2C)c1	-0.3%
COc1ccc(-c2onc(C)c2-c2ccc3c(c2)OCCO3)c(O)c1	12.5%
CCCn1nc2cc(C(=O)NCc3ccccc3)ccc2c1OCC	-0.79%
COC(=O)c1sc(N)c(C(=O)OC)c1COC(=O)CNS(=O)(=O)c1ccc(C)cc1	1.46%
C/C=C/c1ccc(OCC(=O)OCC(=O)Nc2c(C)nn(-c3ccccc3)c2C)c(OC)c1	0.8%
O=C(O)c1ccc2c(=O)n3c(nc2c1)/C(=C/c1ccc(OC(F)F)cc1OC(F)F)CC3	-3.87%
O=C(NCc1cccc(Cl)c1)C1=CC=CN2CCS(=O)(=O)N=C12	-4.02%
CC(C)C[C@H]1CNC(=S)N1C[C@H]1CCCN1C[C@H](Cc1ccc(O)cc1)N1C[C@H](Cc2ccc(O)cc2)N(CC2CCCCC2)C1=S	-1.54%
C[C@H]1COC(=O)[C@H](CC(=O)OC(C)(C)C)C/C=C\C[C@@H](CC(=O)N[C@H](CO)Cc2ccccc2)C(=O)N1	0.74%
O=C(Cc1c(Cl)cccc1Cl)NC1CC1	-4.03%
CCOCCCNC(=O)c1ccc(CS(=O)(=O)c2cccc(C(F)(F)F)c2)o1	-2.51%
CCCS(=O)(=O)N1CCN(C(=O)c2cccs2)CC1	2.49%
CSCCC(NC(=O)COc1ccccc1)C(=O)N(C)CC(=O)Nc1ccc(C)cc1 (stereo not drawn)	0.98%
CCOc1ccc(Cn2nnc(C(=O)NCc3ccccc3)c2N)cc1	34.7% (active)
O=C(CCS(=O)(=O)c1cccc2nonc12)NCCc1ccccc1Cl	-0.36%
